One assay deals with CDK2 (gene 1017) (UniProt P24941). Nature of the assay: NVS_ENZ_hCDK2: NovaScreen (NVS) Enzymatic Assay for human Cyclin-Cependent Kinase 2 (CDK2) (AID 2283144). The method in brief: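 Cell-free recombinant human CDK2 with fluorescent substrate, product separated by electrophoretic mobility shift; 1 hr read. Primary screen at 25 uM in duplicate, actives retested in concentration-response up to 50 uM; loss of signal versus DMSO.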

Assay [1] addresses human Caspase 8 (CASP8), CASP8 (gene 841) (UniProt Q14790). Nature of the assay: NVS_ENZ_hCASP8: NovaScreen (NVS) Enzymatic Assay for human Caspase 8 (CASP8) (AID 2283146). In a few lines:
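E. coli-expressed enzyme was used in a cell-free fluorogenic substrate assay read 1 h after dosing. Loss of signal was scored relative to DMSO, and the primary screen was run in duplicate at 25 uM.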

Assay [2] addresses human FYN Proto-Oncogene, Src family Tyrosine Kinase (Fyn), FYN (gene 2534) (UniProt P06241). As to the kind of experiment: NVS_ENZ_hFyn: NovaScreen (NVS) Enzymatic Assay for human FYN Proto-Oncogene, Src family Tyrosine Kinase (Fyn) (AID 2283161). The method in brief:
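Recombinant enzyme with fluorescent substrate, product separated by electrophoretic mobility shift; read 1 h after dosing. Duplicate 25 uM single-point screen, actives retested in concentration series; loss of signal vs DMSO.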

The target of assay [3] is Histone deacetylase 3 (Homo sapiens) (UniProt O15379). Nature of the assay: NVS_ENZ_hHDAC3: NovaScreen (NVS) Enzymatic Assay for human Histone Deacetylase 3 (HDAC3) (AID 2283163). In a few lines: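 Recombinant human HDAC3 with fluorescent substrate, 1 h after dosing; product separated from substrate by electrophoretic mobility shift and read by fluorescence. Primary screen at 25 uM in duplicate; actives (e.g. ≥30% inhibition) retested in concentration-response up to 50 uM.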
Sequence of Histone deacetylase 3 (Homo sapiens) (O15379 whole entry, looked up): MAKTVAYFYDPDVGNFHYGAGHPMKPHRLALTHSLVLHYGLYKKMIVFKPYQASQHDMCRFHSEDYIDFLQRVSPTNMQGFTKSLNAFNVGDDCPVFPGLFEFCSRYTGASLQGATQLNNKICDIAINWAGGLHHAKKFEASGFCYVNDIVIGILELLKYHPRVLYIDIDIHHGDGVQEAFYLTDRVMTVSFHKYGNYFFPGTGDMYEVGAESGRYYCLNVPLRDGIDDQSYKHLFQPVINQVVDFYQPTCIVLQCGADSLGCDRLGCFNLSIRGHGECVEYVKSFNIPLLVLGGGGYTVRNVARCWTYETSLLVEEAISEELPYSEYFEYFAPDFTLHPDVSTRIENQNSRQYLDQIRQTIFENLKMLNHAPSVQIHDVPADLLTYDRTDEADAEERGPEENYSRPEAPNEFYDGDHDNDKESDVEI

For assay [4], the target named is human Colony Stimulating Factor 1 Receptor (CSF1R), CSF1R (gene 1436) (UniProt P07333). As to the kind of experiment: NVS_ENZ_hCSF1R: NovaScreen (NVS) Enzymatic Assay for human Colony Stimulating Factor 1 Receptor (CSF1R) (AID 2283150). The method in brief:
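Cell-free recombinant human CSF1R kinase with fluorescent substrate, product separated by electrophoretic mobility shift; read 1 h after dosing. Primary screen at 25 uM in duplicate, actives then in concentration-response up to 50 uM, relative to DMSO.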

In assay [5] the target is human Beta-secretase (BACE), BACE1 (gene 23621) (UniProt P56817). As to the kind of experiment: NVS_ENZ_hBACE: NovaScreen (NVS) Enzymatic Assay for human Beta-secretase (BACE) (AID 2283140).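 Also: hits are inhibitors that reduce fluorescent substrate signal versus DMSO.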 In a few lines:
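Cell-free assay of recombinant Sf9-expressed human BACE with fluorescent substrate, read by fluorescence intensity after 1 h. Primary screen in duplicate at 25 uM; actives then run in concentration series; loss of signal relative to DMSO.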

Assay [6] has as its target human Elastase, ELANE (gene 1991) (UniProt P08246). Nature of the assay: NVS_ENZ_hElastase: NovaScreen (NVS) Enzymatic Assay for human Elastase (AID 2283153). In a few lines: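 Cell-free elastase from human neutrophils, 1.5 h after dosing, activity read by absorbance. Primary screen in duplicate at 25 uM; hits (e.g., 30% inhibition) rerun in singleton concentration-response up to 50 uM, fitted versus DMSO.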

In assay [7] the target is human AKT serine/threonine Kinase 2 (AKT2), AKT2 (gene 208) (UniProt P31751). As to the kind of experiment: NVS_ENZ_hAKT2: NovaScreen (NVS) Enzymatic Assay for human AKT serine/threonine Kinase 2 (AKT2) (AID 2283141). The method in brief:
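Cell-free fluorescence/electrophoretic mobility shift readout of recombinant human AKT2 activity, 1 h after chemical dosing. Duplicate primary screen at 25 uM, then singleton concentration-response up to 50 uM; loss of signal versus DMSO baseline.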

For assay [8], the target named is human Casein Kinase 1-delta (CK1D), CSNK1D (gene 1453) (UniProt P48730). Nature of the assay: NVS_ENZ_hCK1D: NovaScreen (NVS) Enzymatic Assay for human Casein Kinase 1-delta (CK1D) (AID 2283148). The method in brief:
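Recombinant human CK1-delta, cell-free; fluorescent substrate with electrophoretic mobility-shift separation of product, read 1 h after dosing. Single 25 uM duplicate screen, then concentration-response up to 50 uM; loss of signal vs DMSO.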

For assay [9], the target named is human Ephrin type-A Receptor 1 (EphA1), EPHA1 (gene 2041) (UniProt P21709). Nature of the assay: NVS_ENZ_hEphA1: NovaScreen (NVS) Enzymatic Assay for human Ephrin type-A Receptor 1 (EphA1) (AID 2283158).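 Also: activity is signal loss versus DMSO meaning EphA1 kinase inhibition.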 In a few lines:
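Fluorescent substrate conversion, resolved by mobility-shift separation, measured 1 hour post-dosing using recombinant enzyme; signal loss relative to DMSO baseline. Single-concentration duplicates at 25 uM preceded singleton concentration series topping at 50 uM.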

Assay [10] has as its target human Esterase Plasma (ES), BCHE (gene 590) (UniProt P06276). Nature of the assay: NVS_ENZ_hES: NovaScreen (NVS) Enzymatic Assay for human Esterase Plasma (ES) (AID 2283157). In a few lines:
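Cell-free enzyme assay using esterase extracted from human plasma; colorimetric absorbance read 0.25 hour after dosing. Single-concentration duplicate screen at 25 uM, then concentration-response up to 50 uM; loss of signal scored against DMSO baseline.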

Assay [11] has as its target human AKT serine/threonine Kinase 1 (AKT1), AKT1 (gene 207) (UniProt P31749). As to the kind of experiment: NVS_ENZ_hAKT1: NovaScreen (NVS) Enzymatic Assay for human AKT serine/threonine Kinase 1 (AKT1) (AID 2283138). The method in brief:
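Recombinant human AKT1 with a specific substrate, product separated by electrophoretic mobility shift, read after 1 h. Compounds at 25 uM in duplicate, then concentration-response up to 50 uM for hits; inhibition relative to DMSO.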

The target of assay [12] is human Dual Specificity Protein Phosphatase 3 (DUSP3), DUSP3 (gene 1845) (UniProt P51452). As to the kind of experiment: NVS_ENZ_hDUSP3: NovaScreen (NVS) Enzymatic Assay for human Dual Specificity Protein Phosphatase 3 (DUSP3) (AID 2283152). The method in brief: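 Cell-free assay with recombinant human DUSP3 and fluorogenic substrate, read by fluorescence intensity. Primary screen ran duplicate at 25 uM; actives followed up in concentration series; loss of signal versus DMSO scored.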
Sequence of human Dual Specificity Protein Phosphatase 3 (DUSP3), DUSP3 (gene 1845) (P51452 whole entry, looked up): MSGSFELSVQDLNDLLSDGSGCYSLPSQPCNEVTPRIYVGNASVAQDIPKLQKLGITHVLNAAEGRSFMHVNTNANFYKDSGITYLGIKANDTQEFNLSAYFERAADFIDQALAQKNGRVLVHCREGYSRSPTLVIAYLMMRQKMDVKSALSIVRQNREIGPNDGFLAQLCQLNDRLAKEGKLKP

Assay [13] deals with human Caspase 4 (CASP4), CASP4 (gene 837) (UniProt P49662). Nature of the assay: NVS_ENZ_hCASP4: NovaScreen (NVS) Enzymatic Assay for human Caspase 4 (CASP4) (AID 2283143). The method in brief: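 The cell-free assay used E. coli-expressed enzyme with a fluorogenic substrate, read 2 h after dosing. Signal loss was scored versus DMSO. Screening was in duplicate at 25 uM, then singleton concentration-response up to 50 uM.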

These results are taken from PubChem BioAssay (EPA / NIEHS).

Results filed as inconclusive are left out. Calls of active or inactive are those of the source. The calls were made as follows: active = hit-call score of the fitted dose curve at least 0.9, where 1 is the maximum; inconclusive = response in the unintended direction; inactive = score below 0.9.

Sequence of human AKT serine/threonine Kinase 1 (AKT1), AKT1 (gene 207) (P31749 whole entry, looked up): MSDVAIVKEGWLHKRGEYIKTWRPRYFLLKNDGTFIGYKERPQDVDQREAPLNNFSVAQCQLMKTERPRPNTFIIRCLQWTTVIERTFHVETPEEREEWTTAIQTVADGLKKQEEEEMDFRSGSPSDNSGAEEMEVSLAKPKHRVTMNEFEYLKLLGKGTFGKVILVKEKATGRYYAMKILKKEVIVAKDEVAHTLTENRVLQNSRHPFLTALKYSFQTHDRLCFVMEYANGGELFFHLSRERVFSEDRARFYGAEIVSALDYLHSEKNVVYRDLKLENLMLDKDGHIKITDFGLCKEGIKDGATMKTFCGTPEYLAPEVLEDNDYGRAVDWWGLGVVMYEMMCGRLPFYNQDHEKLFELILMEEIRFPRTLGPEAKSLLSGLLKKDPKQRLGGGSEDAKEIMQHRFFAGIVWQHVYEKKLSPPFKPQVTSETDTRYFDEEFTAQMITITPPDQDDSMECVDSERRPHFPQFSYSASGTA
Sequence of human Caspase 8 (CASP8), CASP8 (gene 841) (Q14790 whole entry, looked up): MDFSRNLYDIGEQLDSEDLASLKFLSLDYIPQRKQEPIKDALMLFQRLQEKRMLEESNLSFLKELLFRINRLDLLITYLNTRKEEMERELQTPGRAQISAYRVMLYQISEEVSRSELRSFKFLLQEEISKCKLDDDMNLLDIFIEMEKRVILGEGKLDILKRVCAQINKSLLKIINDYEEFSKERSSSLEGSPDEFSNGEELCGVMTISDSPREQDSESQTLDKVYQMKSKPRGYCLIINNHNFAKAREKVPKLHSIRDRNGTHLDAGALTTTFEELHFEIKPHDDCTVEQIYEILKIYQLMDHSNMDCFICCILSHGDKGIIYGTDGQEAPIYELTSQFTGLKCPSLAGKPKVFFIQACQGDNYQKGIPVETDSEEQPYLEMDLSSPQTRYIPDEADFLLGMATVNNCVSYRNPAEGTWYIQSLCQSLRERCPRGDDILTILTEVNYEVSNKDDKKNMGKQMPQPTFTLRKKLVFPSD
Sequence of human Colony Stimulating Factor 1 Receptor (CSF1R), CSF1R (gene 1436) (P07333 whole entry, looked up): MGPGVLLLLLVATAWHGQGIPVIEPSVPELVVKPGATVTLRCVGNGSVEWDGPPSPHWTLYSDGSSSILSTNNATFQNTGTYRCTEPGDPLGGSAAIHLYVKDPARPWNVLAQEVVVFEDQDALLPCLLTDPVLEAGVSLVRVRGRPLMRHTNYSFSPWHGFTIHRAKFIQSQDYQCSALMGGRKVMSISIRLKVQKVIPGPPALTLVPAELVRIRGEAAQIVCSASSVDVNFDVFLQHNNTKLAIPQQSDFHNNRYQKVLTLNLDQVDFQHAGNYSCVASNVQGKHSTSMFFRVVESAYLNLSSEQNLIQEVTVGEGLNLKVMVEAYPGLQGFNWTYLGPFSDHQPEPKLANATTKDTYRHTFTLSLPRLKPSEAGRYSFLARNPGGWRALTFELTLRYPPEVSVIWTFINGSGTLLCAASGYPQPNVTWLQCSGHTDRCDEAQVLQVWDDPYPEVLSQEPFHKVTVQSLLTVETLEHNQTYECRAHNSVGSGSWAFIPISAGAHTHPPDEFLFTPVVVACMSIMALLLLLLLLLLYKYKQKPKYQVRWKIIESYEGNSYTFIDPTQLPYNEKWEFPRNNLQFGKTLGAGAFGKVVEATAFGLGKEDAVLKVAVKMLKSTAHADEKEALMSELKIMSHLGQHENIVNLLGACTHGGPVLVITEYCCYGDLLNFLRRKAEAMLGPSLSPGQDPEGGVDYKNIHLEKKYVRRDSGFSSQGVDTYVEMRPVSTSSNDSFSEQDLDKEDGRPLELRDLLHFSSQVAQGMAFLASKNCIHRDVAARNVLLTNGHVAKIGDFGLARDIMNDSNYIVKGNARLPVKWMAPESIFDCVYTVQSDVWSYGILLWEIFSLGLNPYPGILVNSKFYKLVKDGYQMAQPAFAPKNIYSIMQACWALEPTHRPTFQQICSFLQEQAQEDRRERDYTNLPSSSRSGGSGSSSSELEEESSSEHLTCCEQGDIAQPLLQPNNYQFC
Sequence of human Ephrin type-A Receptor 1 (EphA1), EPHA1 (gene 2041) (P21709 whole entry, looked up): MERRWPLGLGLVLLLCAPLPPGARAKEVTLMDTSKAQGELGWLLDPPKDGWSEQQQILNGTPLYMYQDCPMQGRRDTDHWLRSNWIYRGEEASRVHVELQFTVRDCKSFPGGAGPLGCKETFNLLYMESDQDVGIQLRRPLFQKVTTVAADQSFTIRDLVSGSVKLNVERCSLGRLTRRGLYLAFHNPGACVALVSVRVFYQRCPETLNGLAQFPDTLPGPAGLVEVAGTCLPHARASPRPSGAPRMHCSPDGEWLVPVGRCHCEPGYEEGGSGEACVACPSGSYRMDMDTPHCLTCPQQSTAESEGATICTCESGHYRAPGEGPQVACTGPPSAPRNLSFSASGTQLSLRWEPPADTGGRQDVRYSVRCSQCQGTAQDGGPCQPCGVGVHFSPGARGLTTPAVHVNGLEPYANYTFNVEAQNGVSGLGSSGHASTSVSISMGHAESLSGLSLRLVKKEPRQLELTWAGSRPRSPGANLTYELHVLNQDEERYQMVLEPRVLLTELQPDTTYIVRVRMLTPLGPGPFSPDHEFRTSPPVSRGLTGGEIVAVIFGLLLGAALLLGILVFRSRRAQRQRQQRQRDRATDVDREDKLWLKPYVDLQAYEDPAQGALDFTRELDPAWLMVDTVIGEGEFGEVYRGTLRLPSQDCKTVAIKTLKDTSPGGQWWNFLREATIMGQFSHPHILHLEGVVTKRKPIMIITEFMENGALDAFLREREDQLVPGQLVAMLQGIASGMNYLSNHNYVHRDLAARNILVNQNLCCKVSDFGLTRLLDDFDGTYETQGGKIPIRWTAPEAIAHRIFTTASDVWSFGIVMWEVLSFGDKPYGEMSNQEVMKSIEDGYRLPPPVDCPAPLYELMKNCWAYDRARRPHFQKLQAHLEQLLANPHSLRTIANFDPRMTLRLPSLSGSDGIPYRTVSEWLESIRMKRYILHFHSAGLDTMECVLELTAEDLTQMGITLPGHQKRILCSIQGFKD
Sequence of human Esterase Plasma (ES), BCHE (gene 590) (P06276 whole entry, looked up): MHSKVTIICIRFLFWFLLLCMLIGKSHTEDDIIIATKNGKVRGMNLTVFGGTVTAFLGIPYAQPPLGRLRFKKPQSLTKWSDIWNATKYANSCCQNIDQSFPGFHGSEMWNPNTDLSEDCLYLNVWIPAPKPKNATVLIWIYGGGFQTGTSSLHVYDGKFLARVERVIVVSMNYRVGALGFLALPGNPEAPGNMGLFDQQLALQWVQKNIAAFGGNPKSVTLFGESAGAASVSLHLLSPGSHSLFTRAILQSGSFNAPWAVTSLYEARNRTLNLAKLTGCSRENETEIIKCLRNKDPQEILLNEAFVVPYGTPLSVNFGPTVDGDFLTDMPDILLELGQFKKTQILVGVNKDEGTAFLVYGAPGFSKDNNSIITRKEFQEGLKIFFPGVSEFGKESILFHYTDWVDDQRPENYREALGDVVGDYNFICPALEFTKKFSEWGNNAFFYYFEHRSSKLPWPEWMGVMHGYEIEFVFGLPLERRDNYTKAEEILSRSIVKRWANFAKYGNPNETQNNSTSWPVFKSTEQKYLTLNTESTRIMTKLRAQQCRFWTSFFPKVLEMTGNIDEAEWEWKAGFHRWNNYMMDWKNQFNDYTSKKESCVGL
Sequence of human Casein Kinase 1-delta (CK1D), CSNK1D (gene 1453) (P48730 whole entry, looked up): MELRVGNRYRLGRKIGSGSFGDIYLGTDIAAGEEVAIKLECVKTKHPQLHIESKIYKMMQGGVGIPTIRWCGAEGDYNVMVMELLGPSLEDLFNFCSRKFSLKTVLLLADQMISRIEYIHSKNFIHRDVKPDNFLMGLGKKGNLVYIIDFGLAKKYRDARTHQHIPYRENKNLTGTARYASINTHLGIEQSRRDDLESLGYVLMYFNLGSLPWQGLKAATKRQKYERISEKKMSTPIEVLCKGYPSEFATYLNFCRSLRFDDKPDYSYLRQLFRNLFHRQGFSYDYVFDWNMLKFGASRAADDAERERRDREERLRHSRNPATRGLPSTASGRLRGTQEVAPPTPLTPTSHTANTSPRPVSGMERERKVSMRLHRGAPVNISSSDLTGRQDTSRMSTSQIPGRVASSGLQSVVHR
Sequence of human AKT serine/threonine Kinase 2 (AKT2), AKT2 (gene 208) (P31751 whole entry, looked up): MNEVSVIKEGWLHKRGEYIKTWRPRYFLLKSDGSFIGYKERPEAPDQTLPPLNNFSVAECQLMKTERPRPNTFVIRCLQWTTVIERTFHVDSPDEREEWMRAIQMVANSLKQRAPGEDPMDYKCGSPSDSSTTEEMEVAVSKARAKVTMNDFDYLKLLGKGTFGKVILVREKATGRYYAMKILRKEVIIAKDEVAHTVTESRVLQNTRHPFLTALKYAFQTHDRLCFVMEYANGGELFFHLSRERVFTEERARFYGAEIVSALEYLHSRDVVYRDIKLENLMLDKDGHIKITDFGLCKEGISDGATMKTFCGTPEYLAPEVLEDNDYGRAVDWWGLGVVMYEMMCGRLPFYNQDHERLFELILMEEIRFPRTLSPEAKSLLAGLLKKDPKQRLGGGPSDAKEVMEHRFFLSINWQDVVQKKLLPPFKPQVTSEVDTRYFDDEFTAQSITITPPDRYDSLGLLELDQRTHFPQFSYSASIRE

Turning to `O=C(O)c1cc(N=Nc2ccc(S(=O)(=O)Nc3ccccn3)cc2)ccc1O`, the compound was classed as inactive with CDK2 (gene 1017).

Take `CC(C)c1cccc(C(C)C)c1N1C(=O)c2ccc(O)cc2C1=O`: in [1], the outcome was inactive.

`Cc1ccc(N)cc1O`: the compound was called inactive in assay [2] and in assay [3].

Consider `O=C(O)CC(O)C(=O)O` (stereo not given), for which the result in assay [3] was inactive.

With `C=CCCCCCCCCC(=O)O`, the outcome with CDK2 (gene 1017) was inactive.

Turning to `CCNc1ccccc1`, in assay [1], the compound was called inactive.

For the compound `C[C@](N)(Cc1ccc(O)c(O)c1)C(=O)O`, the result in assay [4] was inactive.

For the compound `Cc1c(-c2cccnc2)c2ccccc2n1CCCCC(=O)O`, the compound was called inactive in assay [5].

As for `CCCCC(CC)COC(=O)c1ccc(C(=O)OCC(CC)CCCC)cc1` (stereo not given), in assay [6], the compound was classed as inactive.

Take `CC(C)CCCCCCCOC(=O)CCCCC(=O)OCCCCCCCC(C)C`: the result in [7] was inactive.

With `CC[C@H](C)C(=O)O[C@H]1C[C@@H](C)C=C2C=C[C@H](C)[C@H](CC[C@@H]3C[C@@H](O)CC(=O)O3)[C@H]21`, the result in [7] and in assay [1] was inactive.

With `CNCc1ccc(NC(=O)c2c[nH]c3c2C(=O)CCC3)cc1`, the compound was called inactive in assay [5].

On to `Cc1ccc(C)c(O)c1`, for which, in [1], the compound was classed as inactive.

Take `O=C(O)CCN(C1(C(=O)NO)CCCC1)S(=O)(=O)c1ccc(Oc2ccc(F)cc2)cc1`: the outcome in assay [8] was inactive.

In the case of `O=C1CCC(N2C(=O)c3ccccc3C2=O)C(=O)N1` (stereo not given), in assay [5], the compound was classed as inactive.

As to `CC(C)CCO`, the result in assay [1] and in [9] was inactive.

Regarding `COCCOc1cc2cc(C(=O)NC3CCN(C(C)C)CC3)n(CC(=O)Nc3ccc(Cl)cn3)c2cn1`, the outcome in assay [4] and in [3] was inactive. Also, the AC50 in assay [10] was 23.3 µM (active).

Take `COC(=O)c1c(Cl)c(Cl)c(C(=O)OC)c(Cl)c1Cl`: in [10], the result was inactive.

With `COCCOCCOCCOC`, in assay [1], the call was inactive.

On to `C1=CCCC=CCCC=CCC1`, for which the result in [8] was inactive.

Consider `CCOCCOCCOCCO`, for which, in assay [11], the outcome was inactive.

`CC/C(=C\C(=N/O)C(N)=O)C(C)[N+](=O)[O-]` (stereo not given): in assay [9], the compound was called inactive.

`COc1ccc2sc(C(=O)Nc3nnn[nH]3)c(OC(C)C)c2c1`: the concentration at half-maximal activity (AC50) with CDK2 (gene 1017) was 10.1 µM (active); in [8], 0.385 µM (active). Besides, the compound was classed as inactive in assay [4], in assay [6] and in [9].

Consider `CC[C@H]1CC[C@H](NCc2cc3c(cc2OC)[C@H]2C[C@H]2C(=O)N3C)[C@H](c2ccccc2)N1`, for which the AC50 in [10] was 17.3 µM (active).

On to `COc1cccc(-c2ccc(/C=C\CN3CCCCCC3)cc2Cl)c1`, for which, in assay [10], the AC50 was 1.78 µM (active).

For `CCC(C)(C)C(=O)O[C@H]1C[C@@H](C)C=C2C=C[C@H](C)[C@H](CC[C@@H]3C[C@@H](O)CC(=O)O3)[C@H]21`, the AC50 in assay [12] is 12.1 µM (active). Further, the outcome in [6] and in assay [10] was inactive.

Regarding `Cn1c(=O)c2c(ncn2C)n(C)c1=O`, the outcome in assay [8] was inactive.

In the case of `Cn1cnc([N+](=O)[O-])c1Sc1ncnc2nc[nH]c12`, the compound was called inactive in assay [11] and in assay [7].

Consider `CCn1nc(Cc2ccccc2)cc1C1CCN(C[C@H]2C[C@H](N(C)[C@@H](C(=O)O)C(C)C)C[C@@H]2c2cccc(F)c2)CC1`, for which the AC50 in assay [10] is 13 µM (active).

For the compound `O=C(O)c1cccc(Oc2ccccc2)c1`, the result in [11] and in assay [8] was inactive.

Consider `CCCCC(CC)COC(=O)CCCCCCCCC(=O)OCC(CC)CCCC` (stereo not given), for which the AC50 in assay [6] was 23.4 µM (active).

As to `CN(C)c1ccc(N=NS(=O)(=O)O)cc1`, the compound was classed as inactive in [13], in assay [8], in [4] and in [9].

For the compound `CC(C)CC(C)(O)C#CC(C)(O)CC(C)C` (stereo not given), the compound was called inactive in assay [11].

On to `CCCN(C1CCN(C(=O)C2CCNCC2)CC1)[C@@H]1CCc2ccc(OC)cc2C1`, for which the compound was called inactive in assay [10].

What is called AC50 is the concentration giving half of the maximal activity seen.
